Test results published in PubChem BioAssay.
A number with no mark means an inactive call. Activity calls are given as the source filed them.

assay: S. pombe growth modifiers, basal conditions – strain 972, OD600, 24 h, no modulator, primary screen (AID 1090);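 note: basal condition with compound alone and no growth modifier present; test concentration not given here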; settings: S. pombe 972 growth, higher = more signal, called active from +8 up or from −8 down

SMILES | z-score
COCC(=C=CC[C@@H](O)c1ccccc1OCCO)C[C@@H](O)c1ccccn1 | -1.4
COc1ccc([Si](C)(C)[C@H]2[C@H](CCO)O[C@@]3(C(=O)N(Cc4cccc(N5CCOC5=O)c4)c4ccccc43)[C@@H]2C)cc1 | -0.406
COC(=O)C(CC#Cc1ccc2c(c1)[C@]1(C(=O)N2)[C@H](C(=O)N2CCc3cc(OC)c(OC)cc3C2)[C@H]2C(=O)O[C@H](c3ccccc3)[C@H](c3ccccc3)N2[C@@H]1c1ccc(O)cc1)C(=O)OC | 0.355
COc1ccc([Si](C)(C)[C@H]2[C@H](CCn3cc(CCO)nn3)O[C@@]3(C(=O)N(Cc4cccc(N5C(=O)c6cccc7cccc5c67)c4)c4ccccc43)[C@@H]2C)cc1 | 0.903
C[C@H]1ON(c2ccccc2)[C@@H](c2ccccc2)[C@@H]1C(=O)N1C(=O)OC[C@@H]1c1ccccc1 | -0.0839
COc1ccc(C#Cc2ccc3c(c2)[C@]2(C(=O)N3)[C@H](C(=O)O)[C@H]3C(=O)O[C@H](c4ccccc4)[C@H](c4ccccc4)N3[C@@H]2c2ccc(OCCO)cc2)cc1 | -0.0666
C=CCC(OC(C)=O)[C@@H]1[C@@H](N(Cc2ccc(-c3ccccc3)cc2)C(=O)Cc2ccc(OC)cc2)c2cc(OCCCO)ccc2N1C(=O)c1ccc(-c2ccccc2)cc1 (stereo not given in full) | -0.512
Cc1ccc(S[C@]2(C(=O)NCC(C)C)CC(=O)N(C3CCCCC3)[C@@H]2c2ccc(CO)cc2I)cc1 | 0.293
COC(=O)C(CC#Cc1ccc2c(c1)[C@]1(C(=O)N2)[C@H](c2ccc(OCCO)cc2)N2[C@H](c3ccccc3)[C@H](c3ccccc3)OC(=O)[C@H]2[C@@H]1C(=O)O)C(=O)OC | -0.0363
[N-]=[N+]=NCc1ccccc1C[C@@]1(C(=O)NCCN2CCOCC2)N=C(c2ccc(OCCCO)cc2)O[C@@H]1c1ccccc1CN=[N+]=[N-] | -0.67
C[C@]12C(=O)N(CCCO)[C@@H]3C(=O)N(c4ccc(Cl)cc4)CC=CC31O[C@@H]1/C=C\CCCOC(=O)C12 (stereo not given in full) | -1.51
CCCCC(O)C1C=CC2C(=O)N(Cc3ccccc3)C(=O)C2N1n1cnnc1 (stereo not given) | 0.653
Cc1ccccc1C(O)C1C=CC2C(=O)N(C)C(=O)C2N1Nc1ccc([N+](=O)[O-])cc1[N+](=O)[O-] (stereo not given) | 0.73
COCCOC(=O)N1C(=O)[C@@]2(c3cc(C#Cc4ccc(OC)cc4)ccc31)[C@H](C(=O)N1CCc3cc(OC)c(OC)cc3C1)[C@H]1C(=O)O[C@H](c3ccccc3)[C@H](c3ccccc3)N1[C@@H]2c1ccc(OCCO)cc1 | 1.36
O=c1c2ccc(Br)cc2nc(-c2ccccc2)n1Cc1cccc(O)c1 | -2.91
Cc1ccc(S[C@]2(C(=O)NCCN3CCOCC3)CC(=O)N(C3Cc4ccccc4C3)[C@@H]2c2ccc(CO)cc2)cc1 | -0.291
C=CC[C@@]1(C(=O)NCCN2CCOCC2)N=C(c2ccc(OCCCO)cc2)O[C@@H]1c1ccccc1 | 0.132
C[C@H]1NC(=O)C([C@@H](C)OCc2ccccc2)NC(=O)[C@@]23C(=O)N[C@@H](Cc4ccccc4)C2[C@H](C)[C@@]2(C)O[C@H]2C3/C=C/CC/C=C/CNC1=O (stereo not given in full) | -0.657

SMILES | z-score
C/C=C/[C@@H](CCn1cc([C@H](O)c2ccccc2)nn1)[Si](C)(C)c1ccc(OC)cc1 | -0.143
CCCC=C(CCC)[C@@H](NC(=O)Cc1ccccc1)c1ccc(C(=O)OC)cc1 | 0.847
C=C(COC)/C(=C/C[C@@H](OC(=O)c1ccncc1)c1cccc(OCCO)c1)c1cc(C(=O)OC)ccc1OC | -20.2 (active)
COc1cc(NN2C(C(O)c3ccc(I)cc3)C=CC3C(=O)N(C)C(=O)C32)cc(OC)c1OC (stereo not given) | 0.605
COCCCNC(=O)[C@@]1(Cc2ccccc2CN=[N+]=[N-])N=C(c2ccc(OCCCO)cc2)O[C@H]1c1ccccc1N=[N+]=[N-] | -0.954
O=C(CS)NCCCCCNC(=O)[C@@H]1C[C@@H]2C(=O)N3CCC[C@H]3C(=O)N2[C@@H]1c1ccc(O)cc1 | -0.207
Cc1cc(C)c(C(O)C2C=CC3C(=O)N(c4ccccc4)C(=O)C3N2Nc2ccc([N+](=O)[O-])cc2)c(C)c1 (stereo not given) | 0.957
C=C[C@H](C)[C@H](OC(=O)Nc1ccc(SC)cc1)c1ccc(O)c2ccccc12 | -20.8 (active)
COC(=O)C(CC#Cc1ccc2c(c1)[C@]1(C(=O)N2)[C@H](C(=O)N2CCc3cc(OC)c(OC)cc3C2)[C@H]2C(=O)O[C@H](c3ccccc3)[C@H](c3ccccc3)N2[C@@H]1c1ccc(OCCO)cc1)C(=O)OC | 1.63
COC(=O)[C@@]1(Cc2ccc(OC)cc2)[C@H]2c3cc(C(=O)N4CCCC4)n(CCc4ccc(O)c(OC)c4)c3C[C@H]2CN1C(=O)c1ccccc1 | 0.452
O=C1N(CCS(=O)(=O)c2ccccc2)Cc2ccccc2C[C@@]12COC(c1ccc(OCCCO)cc1)=N2 | 0.381
CC(C)C[C@H]1NC(=O)[C@H](C)NC(=O)[C@@]23C(=O)N[C@@H](Cc4ccccc4)C2[C@H](C)[C@@]2(C)O[C@H]2C3/C=C/C/C=C\CNC1=O (stereo not given in full) | -1.25
COc1ccc([Si](C)(C)[C@H]2[C@H](CC(=O)N3CCC[C@H]3CO)O[C@@]3(C(=O)N(Cc4ccc(N5C(=O)c6cccc7cccc5c67)cc4)c4ccccc43)[C@@H]2C)cc1 | 0.363
COc1cccc(C)c1NC(=O)O[C@H]1[C@H](OC(=O)Nc2ccccc2)[C@H](OC(=O)Nc2ccccc2)[C@@H](OC)O[C@@H]1CO | 1.03
C=CCC(OC(C)=O)[C@@H]1[C@@H](N(Cc2ccc(-c3ccccc3)cc2)C(=O)c2cccc3ccccc23)c2cc(OCCCO)ccc2N1C(=O)c1ccc2ccccc2n1 (stereo not given in full) | -0.283
O=C1O[C@H](c2ccccc2)[C@H](c2ccccc2)N2[C@H]1[C@@H](C(=O)N1CCN(c3ncccn3)CC1)[C@]1(C(=O)Nc3ccc(C#CCCO)cc31)[C@H]2c1ccc(OCCO)cc1 | 1.14
COC(=O)[C@@]1(Cc2ccccc2N=[N+]=[N-])N=C(c2ccc(OCCCO)cc2)O[C@H]1c1ccccc1 | -3
